Our source for the survival values is PubChem BioAssay AID463173 (ICCB-Longwood Screening Facility, Harvard Medical School, 2010).

Hit rate of the full screen: of about 52,000 compounds, about 4,300 (8.3%) were called active. This excerpt belongs to a sample that is enriched for actives. Unmarked numbers belong to inactive results. No stated cut-off is given here; in the data, active means survival mostly below about 52% (no sharp cut-off); inactive means mostly above about 56%.

For the experiment, the system named is DeltatarO mutant. Description: growth inhibition of S. aureus wild type versus tarO mutant, primary screen, teichoic acid synthesis inhibitors, RN4220, OD600 (AID 463173). As to conditions: OD600, 18 h, hits give low values, screened at 18.75 µg/mL (by protocol).
For `CCCCN(C)CCNC(=O)c1cc2c(=O)n(C)c3ccccc3c2n1C`, the survival was 90%.

On to `CCC1CN(C(=O)N2CCC(C(=O)NCc3ccc(C)o3)CC2)c2ccccc2O1` (centres undefined), for which the survival was 87%.

`COc1cc(NC(=O)c2noc3c2CCc2ccccc2-3)cc(OC)c1OC`: the survival is 88%.

For `Cc1cc(C)c2c(=O)cc(C(=O)NCc3ccc(S(N)(=O)=O)cc3)oc2c1`, the survival is 117%.

`O=C(CN1C(=O)COc2ccc(S(=O)(=O)Nc3ccccc3)cc21)NCc1ccccc1Cl`: the survival was 102%.

Regarding `COc1ccc(N2CCN(C(=O)Nc3ccccc3Cl)CC2)cc1`, the survival was 167%.

With `COc1ccc(CCNC(=O)c2cc3c(s2)-c2ccccc2OC3)cc1OC`, the survival was 49%.

Take `Cc1cccn2c(=O)c(C(=O)NCCc3ccc(S(N)(=O)=O)cc3)c(O)nc12`: the survival was 51%.

As for `CCCCN(C)CCNC(=O)Cn1ncc2c([nH]c3ccccc32)c1=O`, the survival was 8% (active).

For `COc1cccc2c1Oc1ncccc1N(c1ccc(C(=O)NCc3ccccc3Cl)s1)C2`, the survival was 91%.

As for `COc1cc(Nc2nc(SCc3ccc(Cl)cc3)nc3ccccc23)cc(OC)c1`, the survival is 91%.

For `COc1ccc(S(=O)(=O)NCCc2nnc3ccc(SCC(=O)Nc4cc(C)cc(C)c4)nn23)cc1`, the survival was 63% (active).

In the case of `Cc1cccc(NC(=O)Nc2cccs2)c1C`, the survival is 93%.

For the compound `COc1cccc(C(=O)Nc2cc(C)on2)c1`, the survival is 89%.

For `CCc1ccccc1Nc1ncnc2c1nc1n2CCCC1`, the survival was 94%.

Consider `CCN(CC)c1ccc(-n2nc3cc(C)c(NC(=O)c4ccccc4C)cc3n2)c(C)c1`, for which the survival is 73%.

For the compound `CC(CNC(=O)CN1C(=O)c2cccnc2Oc2ccc(Cl)cc21)c1ccccc1` (centres undefined), the survival was 90%.

Take `CCc1ccc(NC(=O)CSC2=Nc3ccccc3C3=NC(CCC(=O)NCc4ccccc4OC)C(=O)N23)cc1` (centres undefined): the survival is 55%.

On to `O=C(NCC12CC3CC(CC(C3)C1)C2)c1cc2nc(-c3ccc(Cl)cc3)cc(C(F)(F)F)n2n1`, for which the survival is 31% (active).

Turning to `CCS(=O)(=O)c1ncc(Cl)c(C(=O)Nc2ccc(S(=O)(=O)N(C)c3ccccc3)cc2)n1`, the survival is 0% (active).

For `COc1cccc(CNC(=O)Cn2c(=O)cc(C(F)(F)F)c3c(C)nn(C)c32)c1OC`, the survival is 90%.

For `COC(=O)c1c(NC(=O)c2cc(=O)c3ccc(C)c(C)c3o2)sc2c1CCCC2`, the survival is 84%.

For the compound `O=C(Nc1ccccc1)N(Cc1cccc(Cl)c1)c1ccccn1`, the survival was 37% (active).

As for `O=C(Cn1ccc2cc(S(=O)(=O)N3CCCC3)ccc21)NCc1ccc(Cl)cc1`, the survival is 84%.

Take `CCOc1ccc(NC(=O)CSc2ncn[nH]2)cc1`: the survival was 67%.

Consider `COc1ccc(NC(=O)Cn2nnc(C(=O)Nc3ccc(F)c(Cl)c3)c2N)cc1OC`, for which the survival was 37% (active).

For `Cc1ccc(-c2nc3ccccn3c2Nc2c(C)cccc2C)o1`, the survival was -2% (active).

Take `COc1ccc(-c2nc3ccccc3s2)cc1NC(=O)c1cc2ccccc2o1`: the survival is 38% (active).

Turning to `CC1=C(C(=O)Nc2ccccc2C)C(c2ccncc2)n2nc(SCc3ccccc3Cl)nc2N1` (centres undefined), the survival is 62%.

Regarding `CSc1ccc(CCNC(=O)c2cnn(-c3ccccc3)c2-n2cccc2)cc1`, the survival is 46% (active).

In the case of `COc1ccccc1OCCCCn1c(-c2ccc(Cl)cc2)nc2ccccc2c1=O`, the survival is 59%.

On to `Cc1nc(N)sc1C(C)(C)C`, for which the survival was 86%.

In the case of `COc1ccc(-n2c(=O)c3c4c(sc3n(Cc3ccccc3C)c2=O)CCCC4)c(OC)c1`, the survival was 64%.

As for `Cc1ccc2nc(N3CCN(c4cccc(Cl)c4)CC3)c3nnnn3c2c1`, the survival is 88%.

`S=c1oc(-c2ccccc2)nn1CNc1ccccc1`: the survival was 83%.

`Cc1cccn2c(=O)c(C(=O)N3CCN(c4ccccc4)CC3)cnc12`: the survival is 49%.

Regarding `CCOC(=O)c1c(Nc2ccc(O)cc2)nnc(-c2ccccc2)c1-c1ccccc1`, the survival was 95%.

Take `COC(=O)c1cc2sc(C)cc2n1Cc1cccc(OC)c1`: the survival was 1% (active).

With `O=C(O)CCC(=O)N1CCN(Cc2ccc3c(c2)OCO3)CC1`, the survival is 75%.

Turning to `CCn1ccc2cc(S(=O)(=O)N3CCC(C(=O)NCc4ccc(F)cc4)CC3)ccc21`, the survival was 85%.

On to `CC(=O)Nc1ccc(NC(=O)c2nc(S(=O)(=O)Cc3ccc(F)cc3)ncc2Cl)cc1`, for which the survival was 32% (active).

Consider `COc1ccc(CCNC(=O)Cn2c(=O)n(-c3ccc(C)c(C)c3)c(=O)c3c(C)c(C)sc32)cc1OC`, for which the survival is 64%.

For `Cc1ccccc1Cc1c(C)nc2c(-c3ccccc3)c(C)[nH]n2c1=O`, the survival is -3% (active).

On to `CCOC(=O)N1CCc2c(sc3c2c(=O)n(-c2ccc(Cl)cc2)c(=O)n3CC(C)C)C1`, for which the survival is 94%.

For the compound `CC1=C(C(=O)Nc2ccc(C)cc2C)C(c2cc(Br)ccc2F)n2ncc(C(=O)Nc3ccc(C)cc3)c2N1` (centres undefined), the survival was 89%.

Take `CCCS(=O)(=O)NCCc1sc2nc(-c3ccc(F)cc3)nn2c1C`: the survival was 76%.

On to `COc1ccc(NC(=O)c2sc3nc(C)c(C(=O)Nc4ccc(C)cc4C)c(-c4ccc(C)o4)c3c2N)cc1`, for which the survival is 51%.

With `Cc1ccc2oc(=O)c3cnn(CC(=O)Nc4cccc(C(F)(F)F)c4)c3c2c1`, the survival was 87%.

On to `CCOC(=O)c1cnc2ccc(OCC)cc2c1Nc1cc(Cl)c(OC)cc1OC`, for which the survival is 51% (active).

With `CCc1ccccc1NC(=O)CN1C(=O)C2CCCN2c2ccc(S(=O)(=O)N(CC)CC)cc21` (centres undefined), the survival is 72%.

With `Cc1ccc(C(=O)CSc2nc(-c3ccccc3)nc3c2CCCC3)cc1`, the survival was 36% (active).

Regarding `Cc1cccc(OCC(=O)Nc2nnc(S(=O)(=O)N3CCCCCC3)s2)c1`, the survival is 48% (active).

On to `CC(=O)c1ccc(NC(=O)c2ccc(NC(=O)CCS(=O)(=O)c3cccs3)cc2)cc1`, for which the survival is 69%.

Consider `Cc1ccc(OCC(=O)Nc2ccc(S(=O)(=O)N3CCOCC3)cc2)c(C)c1`, for which the survival is 94%.

As for `O=C(NCCc1csc(-c2ccc(Cl)cc2)n1)c1cccs1`, the survival was 89%.

As to `Cc1cc(C)c2oc(-c3cccc(NC(=O)c4cc5ccccc5o4)c3)nc2c1`, the survival was 36% (active).

As to `O=C(O)c1ccc(N2CCOCC2)cc1`, the survival was 80%.

For `CCOc1ccc(CNC(=O)c2ccc(NC(=O)c3nsc4ccccc34)cc2)cc1`, the survival is 79%.

For the compound `COc1cc(CCNC(=O)c2ccc3c(c2)c(C)c(C)n3Cc2cccc(C)c2)cc(OC)c1OC`, the survival is 80%.

For `CC(C)(C)c1ccc(OCC(=O)Nc2c(C(=O)c3ccc(F)cc3)oc3ccccc23)cc1`, the survival was 99%.

As to `O=C(Cn1nc2c(cc1=O)CCCC2)Nc1ccc(F)cc1F`, the survival was 118%.

Turning to `O=C(Nc1c(Cl)cccc1Cl)c1cc(-c2ccc3c(c2)OCO3)on1`, the survival was 39% (active).

On to `CCCNC(=O)N1CCN(S(=O)(=O)c2ccc3c(ccn3C)c2)CC1`, for which the survival is 83%.

Take `CC(=O)Nc1ccc(S(=O)(=O)Nc2cc(-c3cn4ccccc4n3)ccc2C)cc1`: the survival is 67%.

In the case of `CCCOc1ccc(-c2nc(N3CCCCC3)c3ccccc3n2)cc1`, the survival is -2% (active).

Turning to `Cc1cc(C)c(NC(=O)CN2c3ccccc3S(=O)(=O)c3ccccc32)c(C)c1`, the survival is 106%.

Turning to `Cc1cccc(NCc2nc3ccccc3n2CCOc2ccccc2C)c1`, the survival was 3% (active).

Take `COc1ccc(Nc2nc3ccc(Cl)cc3n3nnnc23)cc1OC`: the survival was 102%.

In the case of `CCOc1ccc(NC(=O)C2CCN(C(=O)N3CC(C)Oc4ccc(Cl)cc43)CC2)cc1` (centres undefined), the survival is 100%.

Consider `CC(=O)N1c2ccccc2Sc2ccccc21`, for which the survival is 102%.

For `COC(=O)c1c(NC(=O)/C=C/c2ccc(OC)cc2)sc2c1CCC2`, the survival is 102%.

Take `C=C(C)CSc1nc(-c2ccccc2)cc(-c2ccc(OC)cc2)c1C#N`: the survival is 57%.

As for `COc1ccc(C)cc1NC(=O)c1cn(C)c(=O)c2cc(OC)c(OC)cc12`, the survival is 72%.

Take `CCOc1ccc(NC(=O)CN(c2ccc(C)cc2)S(=O)(=O)c2cccs2)cc1`: the survival was 83%.

With `CCc1cccc(C)c1NC(=O)C(CC)n1ncn2c(cc3cc(C)ccc32)c1=O` (centres undefined), the survival was 86%.

Regarding `Cc1cc(Br)cc(C)c1OCC(=O)Nc1ccc(S(=O)(=O)Nc2ncccn2)cc1`, the survival was 56%.

Consider `COc1cccc(CNc2sc3c(c2C(=O)Nc2ccc(OC)cc2OC)CCC3)c1`, for which the survival was 99%.

In the case of `Oc1ccc(NCc2ccc(OCc3ccccc3)cc2)cc1`, the survival was 72%.

As for `COc1cc(CNC(=O)C2CCCCN2S(=O)(=O)c2ccc(F)cc2)cc(OC)c1OC` (centres undefined), the survival is 83%.

Regarding `Cc1ccc(CNC(=O)C2CCN(c3nn4cc(-c5ccc(F)cc5)nc4s3)CC2)cc1`, the survival was 87%.

Consider `CCc1nn2c(=O)cc(COC(=O)c3ccccc3NC(=O)COc3ccccc3C)nc2s1`, for which the survival is 72%.

Regarding `Cc1cccc(NC(=O)c2cc3c([nH]c2=O)CC(c2ccccc2)CC3=O)c1` (centres undefined), the survival was 20% (active).

As for `Cc1ccc2nc(N3CCC(C(=O)N4CCN(c5cccc(Cl)c5)CC4)CC3)[nH]c2c1`, the survival was 68%.

For `CCOC(=O)c1cccc(NC(=O)c2cnn(-c3ccccc3)c2-n2cccc2)c1`, the survival was 80%.

On to `COc1ccccc1/C=C(\C#N)C(=O)NCC1CCCO1` (centres undefined), for which the survival was 129%.

On to `Cc1ccccc1-c1noc(CSc2nc(-c3ccc(F)cc3)cc(=O)[nH]2)n1`, for which the survival was 37% (active).

In the case of `COCCCNC(=O)c1ccc(CSc2nc3cccnc3n2Cc2ccc(OC)cc2)cc1`, the survival was 107%.

With `CC(C)Oc1ccc(C(=O)NCc2cccnc2)cc1`, the survival was 70%.

As to `CCOC(=O)c1c(NC(=O)c2ccc(S(=O)(=O)N(C)C)cc2)sc2c1CCN(C)C2`, the survival is 75%.

In the case of `COc1ccccc1-c1ccnc2[nH]n(-c3ccccc3)c(=O)c12`, the survival is 64%.

Take `Cc1ccc(CNC(=O)c2c(O)nc3ccccn3c2=O)cc1`: the survival was 89%.

As for `O=C(CCCn1c2ccccc2c(=O)c2ccccc21)Nc1ccc(F)cc1Cl`, the survival is 51%.

As to `CCOC(=O)c1c(C)oc2nc(C)nc(Nc3cc(C)cc(C)c3)c12`, the survival is 89%.

For the compound `O=C(Nc1ccc2oc(-c3ccc4ccccc4c3)nc2c1)c1cc(Cl)ccc1Cl`, the survival was 86%.
